Source: PubChem BioAssay
Rows were chosen to be rich in hits. Some 6.5% of all compounds tested hit in one or more screens of this group.
MK inhibit – S. pneumoniae mevalonate kinase inhibition; purified MK, PK/LDH-coupled NADH absorbance 340 nm; inhibition, % at 10 µM; hit rate 0.48% among 65,000; AID 555;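 active = ranked among the strongest by inhibition in the single 10 µM screen, a fixed top-ranked set picked for dose follow-up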
NADH coupling – inhibition of NAD/NADH coupling enzymes, library profiling; coupled PK/LDH NADH assays, four targets; IC50, µM (titrated, usually from 10 µM), for the others: at the highest dose inhibition; hit rate 0.02% among 65,000; AID 774;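 active = single-dose screening hits from any of four coupled enzyme assays that gave an IC50 when retested across doses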;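 also: the DPM-DC format reads NADH fluorescence rather than 340 nm absorbance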
Autofluor 339 – intrinsic fluorescence of library compounds, ex339/em460 – biochemical, MLSMR library, data from DPM-DC assay, artefact control, profiling panel; compound autofluorescence, ex339/em460 nm, NADH buffer; stronger effect = higher value; 1 = no-compound wells, NADH background; fluorescence fold increase at 10 µM; hit rate 5.5% among 65,000; AID 709;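 active = at 10 µM, mean starting fluorescence two-fold or more over control wells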;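 also: signal is the first read of a kinetic run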
Abs 340nm – compounds absorbing at 340 nm; compound absorbance at 340 nm, fold over control; fold change at 10 µM; 65,000 tested, under 10 active;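 active = at 10 µM dose, initial 340 nm absorbance at least 2 fold that of control wells; inactive = change under 2 fold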;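 also: initial absorbance extrapolated from kinetic A340 decline of NADH oxidation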
PMK inhibit – inhibitors of Streptococcus pneumoniae phosphomevalonate kinase; purified PMK, PK/LDH-coupled NADH absorbance 340 nm; inhibition, % at 10 µM; hit rate 0.49% among 65,000;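 active = top-ranked compounds by inhibition in the single 10 µM screen, taking a fixed number of the strongest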;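 also: 0% = full reaction with DMSO carrier and 100% = background rate without enzyme reaction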
DPM-DC inhibit – blocks S. pneumoniae diphosphomevalonate decarboxylase; AID 556; calls only at 10 µM; purified DPM-DC, PK/LDH coupled NADH fluorescence; hit rate 0.49% among 65,000;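 active = the 320 compounds with the highest percent inhibition in the single-dose primary screen, excluding strongly autofluorescent ones, cut at about 32% in these data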;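 also: kinetic rate of NADH fluorescence loss reporting ADP formed by the decarboxylase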
Active calls of the source: *; i = inactive; . = no result given; + = active, no number.

SMILES	MK inhibit	NADH coupling	Autofluor 339	Abs 340nm	PMK inhibit	DPM-DC inhibit
O=S(=O)(c1ccc(F)cc1)N1CCC(N2CCCC2)CC1	50*	7%	1	1	14	i
CN(c1ccccc1C(=O)NCC1CCCO1)S(C)(=O)=O (stereo not given)	6	5%	1.2	1	7	i
CC(=O)N1CCN(c2nc3cc4c(cc3nc2NS(=O)(=O)c2ccccc2)OCCO4)CC1	3	13%	2.7*	1.1	27*	i
CCn1c(C)c(CCC(=O)O)c(=O)n2nc(-c3ccccc3OC)cc12	6	3%	3.1*	1	11	.
CN(C)CCNS(=O)(=O)c1ccc(Cl)cc1	4	1%	1.1	1	0	i
COCCCNc1oc(COc2ccc(Cl)cc2Cl)nc1C#N	7	4%	1.4	0.98	6	i
Cc1c(C(=O)NCc2ccc3c(c2)OCO3)sc2nc(-c3ccc(F)cc3)cn12	0	3%	1.1	1	9	i
COc1ccc(-c2nn3c(-c4ccco4)nnc3s2)cc1OC	11	17%	1.5	1.1	8	+
Cc1ccsc1C1NC(=O)c2ccccc2N1 (stereo not given)	1	1%	1.9	1.1	0	.
O=C(Nc1cccc2c1CCCC2)C1CCCN(S(=O)(=O)c2cccc3nonc23)C1 (stereo not given)	33	16%	1.1	1.1	16	i
Cc1ccc(-c2noc(CCC(=O)NCCN3CCOCC3)n2)cc1	11	10%	0.98	0.97	14	i
Cc1ccc2nc(NC(=O)c3cccs3)sc2c1	0	3%	1.5	1.1	0	i
O=C1NC(c2ccco2)Nc2ccccc21 (stereo not given)	5	4%	2.9*	0.99	15	.
COc1ccc(Cl)cc1C(=O)CSc1nc(N)cc(N)n1	9	8%	1.1	0.99	16	i
Cc1ccc2cc(C#N)c(N3CCCN(C(=O)C4CCCO4)CC3)nc2c1 (stereo not given)	0	9%	2.3*	1	15	i
COC(=O)c1[nH]c2ccc(C)cc2c1NC(=O)CN1CCN(c2ccc(F)cc2)CC1	8	9%	2.2*	1	8	i
COc1ccc2[nH]c(=O)c(CN(Cc3ccccc3OC)Cc3nnnn3CC3CCCO3)cc2c1 (stereo not given)	3	11%	2.3*	1.1	7	i
COCCNC(=O)c1cc2c(-c3ccccc3F)nn(C)c2s1	12	7%	2*	0.98	13	i
COc1cc(C(=O)Nc2ccc3c(c2)OCO3)ccc1-n1cnnn1	14	19%	1.2	1	12	+
Cc1cc(=O)oc2c(CN3CCC(C)CC3)c(O)c(Cl)cc12	0	4%	2.3*	1.1	7	.
CC(C)Oc1ccc2c3c(c(=O)oc2c1)CCC3	0	2%	2.1*	1.1	4	.
COc1ccccc1CC(NC(C)=O)C(=O)N1CCN(C(=O)Nc2ccccc2Cl)CC1 (stereo not given)	7	5%	1.1	1	8	i
Cc1cc(Nc2ccc(F)c(Cl)c2)n2nc(C)nc2n1	12	7%	1.1	1.1	8	i
Cc1ccc(C)c(N(CC(=O)NC2CCCC2)C(=O)CCCC(=O)Nc2ccccn2)c1	0	6%	1	0.98	48*	i
COc1cccc2c1OC1(C)CC2NC(=O)N1c1cccc(C(=O)Nc2ccc3c(c2)OCCO3)c1 (stereo not given)	0	4%	1.1	1	13	i
SMILES	MK inhibit	NADH coupling	Autofluor 339	Abs 340nm	PMK inhibit	DPM-DC inhibit
Cc1nn(-c2ccccc2)c2sc(C(=O)OCc3nnc(-c4ccccc4)o3)cc12	2	1%	1.3	1.1	0	i
CCOC(=O)c1cc2c(=O)n3ccccc3nc2n(CCCOC)c1=NC(C)=O	7	3%	2.4*	1	0	.
CCCCC(=O)Nc1ccc2oc(-c3ccncc3)nc2c1	7	4%	3.7*	1.1	0	.
Cc1cc(C)n(-c2ccc(C(=O)OCC(=O)c3ccc(Br)s3)cc2)n1	3	7%	1.1	1	19	i
COc1cc(OC)c(-c2nn3c(-c4ccco4)nnc3s2)cc1OC	4	6%	3.4*	1.2	7	.
Cc1cc(C)n(CC(O)CN2c3ccccc3Sc3ccccc32)n1 (stereo not given)	5	2%	1.1	1	0	i
COc1ccc(NC(=O)c2oc3ccccc3c2NC(=O)C2CC2)cc1	0	5%	1.4	1.1	7	i
COc1ccc2c(c1)c(C(=O)CNc1nc(C)cs1)c(C)n2C	0	9%	1.2	1.1	27*	i
CCOc1ccccc1-c1nc(C(N)=O)c2[nH]c(=O)n(-c3ccc(F)cc3)c2n1	10	12%	2.1*	1.1	13	.
CCc1cc2c(=O)c(-c3nc4ccccc4n3C)c(C)oc2c(CN2CCN(CCO)CC2)c1O	6	3%	2.2*	1.2	0	.
O=C(c1nc2nc(-c3ccccc3)cc(C(F)(F)F)n2n1)N1CCOCC1	0	10%	1.5	1.1	20	i
O=C1c2ccccc2NC2CCCCC12 (stereo not given)	7	2%	1.1	1.1	0	i
CCCCNC(=O)CCC(=O)Nc1ccc2nc(N3CCOCC3)cc(C)c2c1	7	8%	4.7*	1	8	.
Cc1cc(N2CCCN(C)CC2)nc2cc(Cl)ccc12	0	1%	1.6	1.1	1	i
O=C1NC(c2ccccn2)Nc2sc3c(c21)CCC3 (stereo not given)	6	5%	1.4	1.1	9	i
CCCCc1cc(=O)oc2cc(C)cc(OC(C)C(=O)O)c12 (stereo not given)	4	2%	3*	1	9	.
CCOC(=O)C1=C(CS(=O)(=O)c2ccc(F)c(C)c2)NC(=O)NC1c1ccc(O)c(O)c1 (stereo not given)	9	3%	1	0.99	4	i
CCCCCNC(CC(=O)Nc1ccc(OC)cc1)C(=O)O (stereo not given)	3	6%	1	0.98	14	i
CC(=O)Oc1ccc2oc(C)c(C(=O)N3CCOCC3)c2c1	0	0%	1.1	1	0	i
CCc1nnc(NC(=O)CN2CCOCC2)s1	5	3%	1.1	1	4	i
CCOCCCNC(=O)C1CCN(C(=O)Nc2ccc(Cl)cc2)CC1	7	2%	1.1	0.99	9	i
CCC(=O)N(Cc1ccco1)c1nc(-c2cc(OC)ccc2OC)cs1	5	4%	1	1	5	i
COc1ccc(NC(=O)c2oc3ccccc3c2C)c(OC)c1	4	2%	1.1	1.1	0	i
